Laboratory results: PubChem BioAssay AID489042 (NMMLSC, 2010)
Unmarked numbers belong to inactive results. Activity calls are given as the source filed them. Cut-off read from the data, not from the text of the source: active = inhibition score above about 11; inactive = the rest.

experiment: yeast proliferation inhibition, dose response, BY4741, OD595, 24 h (AID 489042); settings: S. cerevisiae BY4741 growth, active compounds read high

Row | SMILES | inhibition score
1 | C=CCSc1nnc(-c2ccc([N+](=O)[O-])cc2)o1 | 10
2 | CCc1nc(NC(C)(C)C)c2cnn(-c3ccccc3)c2n1 | 0
3 | CCC(=Nc1ccccc1O)C1=C(O)CC(c2ccccc2)CC1=O (stereo not drawn) | 10
4 | FC(F)(F)c1nc2cc3nc4ccccc4[nH]c3cc2n1 | 0
5 | O=C(CN1CCN(c2ccccn2)CC1)Nc1ccccc1F | 0
6 | COC(=O)c1cccc2nc3c(C(C)O)cccc3nc12 (stereo not drawn) | 0
7 | O=C(/C=C/c1ccccc1)NC(=S)NNC(=O)Cc1cccs1 | 21 (active)
8 | CC(C)OC(=O)CSc1nnc(-c2ccc(Cl)cc2Cl)o1 | 0
